Calls of active or inactive are those of the source.
assay: E. coli growth modulation, two-sided OD650, primary screen, E. coli filamentation project, strain DRC41, 24 h (AID 1093); conditions: OD650, 24 h, higher = more signal, called active from +8 up or from −8 down;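 further: MC1000 strain lacking acrAB efflux and sulA so SOS filamentation is blocked; test concentration not given here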

z-score, inactive:
O=C1C[C@@](C(=O)O)(c2ccc([N+](=O)[O-])cc2)[C@@H](c2ccc(CO)cc2)N1CC12CC3CC(CC(C3)C1)C2 0.91
Cc1ccc(S[C@]2(C(=O)O)CC(=O)N(Cc3ccccc3C(F)(F)F)[C@@H]2c2ccc(CO)cc2)cc1 0.301
COC(=O)c1ccc(OC)c(/C=C\CC(CCc2ccccc2)OC(C)=O)c1 (configuration not stated) -0.031
C#CCNS(=O)(=O)N(C)C 0.663
O=C1CSC(c2cccc([N+](=O)[O-])c2)N1c1ccccc1 (configuration not stated) 0.666
CCN(CC)c1ccc(N2CC=CC34O[C@@H]5/C=C\CCCOC(=O)C5[C@H]3C(=O)N(CCCCCO)[C@@H]4C2=O)cc1 (some centres not stated) -0.838
OCc1ccc(-c2cc[n+](Cc3cccc(OC(F)(F)F)c3)cc2)cc1 0.261
COCC1=C([C@H](O)CCc2ccccc2)[C@H](CO)[C@@H]2C(=O)N(C)C(=O)[C@@H]2C1 1.99
COC(=O)[C@@]1(Cc2ccc(F)cc2)[C@H]2c3cc(C(=O)N(C)C)n(Cc4ccc(C)c(F)c4F)c3C[C@H]2CN1C(=O)c1ccccc1 0.583
CCOC(=O)C[C@H]1[C@H](OC(=O)c2ccc(C(=O)c3ccccc3)cc2)[C@@H](NC(=O)C2CCCCC2)c2cc(OCCCO)ccc2N1C(=O)Cc1ccc(OC)cc1 0.332
CCCN1C(=O)[C@@]2(Cc3ccccc3)N=C(c3ccc(OCCCO)cc3)O[C@H]2c2ccccc21 1.09
O=C1C2C=CC(C(O)c3ccccn3)N(Nc3ccccc3)C2C(=O)N1c1ccccc1 (configuration not stated) -0.917
